The full ranking holds about 4,500 sequences; the median of “median log2 fold change of GCK-ALFA target abundance (FLAG IP / Myc IP barcode read proportion)” is about 0.078, and the lowest 2% start at about -0.6. Shown is part of a subset that was picked to be rich in the lowest values.
B1: GBRAP_125_2963 (protein)
chain: SEEEDLKALATLAKALGFDEDDVAEAVELARKFGIKNTVIALFLAEGYEEVAELVEKLTEEEVREVLKELAKEIEANPDLTPEEVVELAKKLLEKKIAKK
B2: GBRAP_39_5685 (protein)
chain: EEEEEDENVVSYLEGLAAARLYETGKSLEELFEEAKKILKALAKEEPELKELIEELIELAEKKGDEAKLALIGIAVLVEEGTPLEEIKENIEKVINYFKK
B3: GBRAP_39_5686 (protein)
chain: EEEEENEDVVSYLEGLAAKYLYETGKSLEEAFEEAKKILLKLAEEHPELKELIEKLIELAEKKGEEAKLALIGIAVLVKQGTPLEEIKENIEKVIAYFES
B4: GBRAP_125_3124 (protein)
chain: AEAQALADLAAVLKALGFDDEDVAEAVELAAAHSIRGTLYAALLALGDEEGADLVAKLTEEQTKEVVAAVNAWLKAHPDATPEEVKEKLLALLKEAVAAS
B5: GBRAP_160_4816 (protein)
chain: MEKVEELLKEAEEDLLDTAEASKDLPIEDRAALLRAEGYTSILELKEELNLSDETEDKLVAIVDELVARLLANPDLTPEEVLALVKEAYEKMKKIVLEEA
B6: GBRAP_11_2768 (protein)
chain: KKEELKKAAELAEKAAKTVEKLLKEGVDNEELLKEIEELLKELKKLTEKYGNEDMKKLVKIAEELLEEIKKDPENAEEYAKELKATLDVLAGQYLLEAEE
B7: GBRAP_128_3156 (protein)
chain: SVEEVRKKTRELLEKIKESDDETARELARELFELIGTLSPEEAEAAVEVILERLPELSEEKLEILADVAREMMPKYDPYKANLLAEVEVEALNEAEELEE
B8: GBRAP_160_4781 (protein)
chain: SEKKEKLKKAIEEAAKEIKEAIDTESPEQVLTVVRGEGGDILQEAEELGIDNEEALEGLDKGIKELEAAMKAAADASPEEKKAIVDKAKEKMIETLDKLT
B9: GBRAP_52_5905 (protein)
chain: MRARLRADLEEIIAAVRAGDLEAARAKARELAETYDDEELELAAEELAALVLEAPREDLPAWWRTAEIIAEALEEAGRDEVLADLVLSRTAAAIHEVLQR
B10: GBRAP_184_5056 (protein)
chain: MIHEKVIKAETLEELEEKLEELEEELKDFKGELIVHVEIPEFTEEMIELIIERLKRILENGYVSSVTLGLDGKMSEEVVDLAIKLADEAGIKLVIALEEE
B11: GBRAP_14_3829 (protein)
chain: MEEIEAVIEEAREDLIELFEEIVPEKAEELAEAVEEVFEELKRRIKETGNVEEAIEEARERLKEEAKKILADEPEEIRNLVLAAIDIEFAELEEEIEELL
B12: GBRAP_160_4075 (protein)
chain: SKETEELKKEIKEIAEEAIEFIKESNLENQIAIAEMMAGDILMLVFEAPFISDEDEERIDKILDKYVELLKENKDWSLEEKEEIIKEMAEEVIKEVEKAS
B13: GBRAP_11_2853 (protein)
chain: KKEKLKEIAELAEEAIKLLEELLKKGVDDEELQKKILEKLKELLELVKKYLDEADVKLAEYALESFEKSLKDPENAEEYVNEALAFLRVLLGNVLLEIDE
B14: GBRAP_78_6627 (protein)
chain: EVEELLEKALEKVEEAAKLATKIPSEKAIDILDELIDAFEYLEEAIEEGGDLEKIEKALKELKKALELIKEQNDPKLEPLKKEVEEAIKLLEKAKKKIKE
B15: GBRAP_177_5010 (protein)
chain: SRLAEIEAAADDPEALLALVAATDLRELSREELLALLRALARAIAREGPRPELLEAAVRVAVALITDHGVSLAEVVAILIEHADPDTVEEVVERVAERLA
B16: GBRAP_39_5638 (protein)
chain: SREEEAEETFDYLEALGAKLLSERGISLDELLEEEYKYAREAFKDDPELLAAIDELYELALKGDDTDKLAAAGAFSLVREGKSKEEVLEAVELLIYYLKS
B17: GBRAP_160_4650 (protein)
chain: EERKEKLKERIKELIEEAYEMMKGETHEERIAIARVMGGDIILELDEDEGVSDEAIEEVDKIMDEFVATLEANPDLTDEEIRALLEEMLKKIFEIIDKYT
B18: GBRAP_9_7158 (protein)
chain: MDELVAKLREVIEDAFEEIKEVVPEEVKPIVEKLREEAEKRLEELEEDPEATPEELVEEAKRILREFRERMKKEVDEETAKIVDAIVDTAELEIEEIEEE
B19: GBRAP_39_5717 (protein)
chain: EEEEEAENIFSYYEAVGAAEMYKRGISLEELFERTLAEARELAADDPELLAALEELEELALKAGDEAKLAATGIMVRLVEGAPREEVLADLKKLIAYLKS

biological target: GABARAP, O95166; test: median log2 fold change of GCK-ALFA target abundance (FLAG IP / Myc IP barcode read proportion) (log2 ratio); each designed protein is fused to an ALFA-tag nanobody in HEK293 cells to bring the named protein to FLAG-tagged glucokinase (GCK); Myc marks an untargeted standard; higher = target protein stabilised (more abundant); conditions: target protein: 3xFLAG-MCP-GCK-ALFA reporter; HEK293 landing pad (RPLP)
Outline: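 HEK293 landing-pad cells received a recombined binder library fused to the ALFA nanobody and were induced with 2 μg mL^−1 doxycycline, then transfected with a plasmid encoding a FLAG-tagged target and a Myc-tagged standard. Lysates were collected after 48 h for anti-FLAG and anti-Myc immunoprecipitation, and the circular RNA barcodes were reverse transcribed, amplified and sequenced. Target abundance for each binder is the median log2 ratio of FLAG to Myc barcode read proportions. Barcodes had to reach a proportion of at least 10^−7 in both replicates, each binder needed at least 3 barcodes per replicate, a pseudocount of 10^−6 was applied, and the two replicates were pooled.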

GABARAP, O95166, sequence (O95166 whole entry, the tested form may be a part): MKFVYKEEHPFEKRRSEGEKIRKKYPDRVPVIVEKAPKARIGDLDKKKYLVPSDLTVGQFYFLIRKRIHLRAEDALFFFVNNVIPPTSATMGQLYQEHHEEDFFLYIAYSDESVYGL

B1 and B2 are within 0.2 log units of each other in “median log2 fold change” value: -0.725 for the first, -0.604 for the second.

Compared with B3, B4 is lower in “median log2 fold change” value: 0.293 for the first, -0.452 for the second.

B5 and B6 are within 0.2 log units of each other in “median log2 fold change” value: 0.0572 for the first, 0.117 for the second.

First: B7
Second: B8
The “median log2 fold change” value of the first is lower: -0.269 for the first, 0.333 for the second.

Going from B9 to B10, the “median log2 fold change” value rises from -0.658 to 0.234.

Compared with B11, B12 is higher in “median log2 fold change” value: -0.798 for the first, -0.29 for the second.

First: B13
Second: B14
The “median log2 fold change” value of the first is higher: 0.174 for the first, -0.061 for the second.

B15 and B16 are within 0.2 log units of each other in “median log2 fold change” value: 0.0662 for the first, 0.2 for the second.

Going from B17 to B18, the “median log2 fold change” value rises from -0.715 to 0.0143.

With B19 the “median log2 fold change” value was 0.239.

— the supplement of paper PMC12632987
